From PubChem BioAssay
Compounds with a hit are over-represented: about 21% of the library has one in this group of screens.
CYP2C19 act: human CYP2C19 activators, primary screen, biochemical, luminescence. activation factor at 5 µM. 96,000 tested, under 10 active. recombinant CYP2C19, luciferin-H EGE luminescence; hits give high values; 0 = fully inhibited enzyme, 1 = untreated enzyme;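 active = activation factor of at least 2 at 5 µM in the primary screen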;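 note: 0 = wells with 2.5 mM tranylcypromine and 1 = vehicle-only wells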
Target sequence (P33261 whole entry, looked up): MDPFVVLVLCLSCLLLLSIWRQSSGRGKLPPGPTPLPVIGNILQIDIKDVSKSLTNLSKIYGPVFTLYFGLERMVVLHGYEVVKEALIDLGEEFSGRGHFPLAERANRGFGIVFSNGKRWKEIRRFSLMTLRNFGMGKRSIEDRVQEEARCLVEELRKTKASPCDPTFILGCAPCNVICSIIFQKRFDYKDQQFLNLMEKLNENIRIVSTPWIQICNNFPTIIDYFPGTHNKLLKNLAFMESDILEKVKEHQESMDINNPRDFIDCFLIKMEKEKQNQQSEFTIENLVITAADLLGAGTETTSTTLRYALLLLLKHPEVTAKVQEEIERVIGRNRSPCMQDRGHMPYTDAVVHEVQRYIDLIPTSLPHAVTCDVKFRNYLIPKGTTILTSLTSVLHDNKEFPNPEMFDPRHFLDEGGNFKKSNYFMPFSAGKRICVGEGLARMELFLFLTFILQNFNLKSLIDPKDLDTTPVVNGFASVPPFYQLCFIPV
MRP1 act: H69AR viability gain despite doxorubicin, primary screen, MRP-1 activator project, H69AR cells, CellTiter-Glo | viability rescue | viability increase, % at 10 µM | 140,000 compounds, 0.61% hits;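 active = viability gain under doxorubicin at or above a set limit, the compound median plus 3 SD, cut at about 4.7% in these data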;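 note: MRP-1 overexpressing cells given doxorubicin 25 µM after compound pretreatment; 18-22 h compound pretreatment then 72 h with doxorubicin before readout; 0% = doxorubicin-only wells and 100% = vehicle-treated cells without doxorubicin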
CYP2C9 inhib: blockers of cytochrome P450 2C9 activity – biochemical, luminescence, ADME assay, primary screen. P11712. CYP2C9 Supersomes, luciferin-H conversion. inhibition, % at 5 µM. 96,000 compounds, 20% hits. AID 777, 2007;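 active = blocking of liver enzyme CYP2C9 beyond about 50% at 5 µM, limit read from the data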
MRP reversal: reversal of MRP1-mediated doxorubicin resistance, primary screen, H69AR cells, doxorubicin co-treatment; 85,000 compounds, 0.04% hits; differential viability (reversal), % at 10 µM; H69AR cells + 2 uM doxorubicin, CellTiter-Glo, 72 h;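 active = viability drop by adding the cancer drug above about 55%, with treated viability meeting a 40% cutoff, limit read from the data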;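 note: viability without doxorubicin minus viability with 2 µM doxorubicin for each compound; larger differential means the compound sensitizes cells more to doxorubicin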
CYP2C9 activ: human CYP2C9 activators, primary screen, biochemical, luminescence; Cytochrome P450 2C9 (Homo sapiens), P11712; recombinant CYP2C9, luciferin-H conversion; hits give high values; factor 1 = untreated enzyme, 0 = blocked; activation factor at 5 µM; 96,000 compounds, 1.4% hits; AID 1024, 2008;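 active = activation factor of 2 or more for CYP2C9 at a 5 µM dose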;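 note: 0 = sulfaphenazole-blocked wells and 1 = vehicle-only wells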
CYP2C19 inh: blockers of cytochrome P450 2C19 activity – biochemical, luminescence, ADME assay, primary screen. P33261. AID 778, 2007. CYP2C19 Supersomes, luciferin-H EGE luminescence, 30 min. 96,000 compounds, 21% hits. inhibition, % at 5 µM;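 active = CYP2C19 inhibition above a set limit at 5 µM in the primary screen, cut at about 50% in these data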;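 note: plate controls were negative control wells for no effect and 2.5 mM tranylcypromine positive control for full effect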
* = called active by the depositor; / = not tested or not shown.

SMILES	CYP2C19 act	MRP1 act	CYP2C9 inhib	MRP reversal	CYP2C9 activ	CYP2C19 inh
Cc1cccc(N(CC(=O)NC2CCCC2)C(=O)CCCC(=O)Nc2ccccn2)c1	0.2	-1	62*	7	0.4	78*
CCC(=O)N1CCc2cc(S(=O)(=O)CCC(=O)NCCc3ccc(OC)c(OC)c3)ccc21	0.7	-1	55*	21	0.4	28
COCCOC(=O)C1=C(N)OC2=C(C(=O)CCC2)C1c1cccnc1 (configuration not stated)	0.4	1	-2	6	1	61*
CCn1c(COc2ccccc2)nnc1SCC(=O)Nc1cc(C)ccc1OC	0.5	1	-108	8	2.1*	46
COCC(C)NC(=O)c1cc(-c2cccc(OC)c2)on1 (configuration not stated)	1.1	2	-22	6	1.2	-7
O=C(NCCCn1ccnc1)C1CC(c2cccc(Br)c2)=NO1 (configuration not stated)	0	-2	85*	3	0.2	100*
CCOc1ccc(/C(O)=C2/C(=O)C(=O)N(CCN(CC)CC)C2c2ccco2)cc1 (configuration not stated)	/	-3	/	15	/	/
OCCN=C1CCCc2c1[nH]c1ccc(Br)cc21	0.8	5.2*	19	/	0.8	16
c1ccc(CN2CCN(c3ncccn3)CC2)nc1	0.5	/	42	-11	0.6	54*
O=C1CC(C2CCCO2)C(=O)N1c1ccccc1 (configuration not stated)	/	0	/	-15	/	/
O=C(NC(NC(=S)Nc1c(Cl)cccc1Cl)C(Cl)(Cl)Cl)c1cccc([N+](=O)[O-])c1 (configuration not stated)	/	-5	/	/	/	/
Cc1nc2cc(Cl)ccc2n1-c1ccccc1	0.2	-2	16	-7	0.8	80*
O=C(CN1CCN(c2ncccn2)CC1)N1CCN(C(c2ccccc2)c2ccccc2)CC1	/	/	/	9	/	/
Cc1nc(CCNC(=O)Cc2ccc(Cl)cc2)cs1	0.4	-2	27	10	0.7	56*
O=[N+]([O-])c1cc(S(=O)(=O)N2CCCC2)ccc1N/N=C1/CCCc2ccccc21	/	-1	/	/	/	/
COCCNC(=O)C1CCC(=O)N(c2ccc(OC)cc2)C1c1ccc(OC)c(OC)c1 (configuration not stated)	1	0	-2	0	1	2
O=C(Nc1ccc(C(=O)OC[C@@H]2CCCN3CCCC[C@H]23)cc1)c1cccc(Br)c1	/	-2	/	/	/	/
CC1(C)Cc2c(c(-c3ccccc3)nc3[nH][nH]c(=O)c23)CO1	0.4	-2	3	-2	1	57*
c1ccc(-c2nnc3ccc(N4CCCC4)nn23)cc1	0.9	-5	3	-7	1	10
O=C(CSc1ncn[nH]1)Nc1ccccc1-c1ccccc1	0.8	2	11	1	0.9	19
COC(=O)C1=C(C)N(CC(C)C)C(=O)/C1=C\c1cccs1	0.7	-3	28	17	0.7	31
COc1ccc(CN2C(=O)NC3(CCOc4ccccc43)C2=O)cc1F (configuration not stated)	/	1	/	/	/	/
Cc1oc(-c2ccc3c(c2)OCCO3)cc1C(=O)O	0.1	-4	72*	/	0.3	88*
CC(C)c1ccc(/C=C/C(=O)NC(=S)Nc2ccc(CN3CCOCC3)cc2)cc1	/	-3	/	/	/	/
CCOc1cc(/C=N/NC(=O)c2cccc([N+](=O)[O-])c2)ccc1OS(=O)(=O)c1ccccc1	0.4	-2	59*	/	0.4	57*
O=C(NC(Cc1c[nH]c2ccccc12)C(=O)O)c1ccccc1 (configuration not stated)	0.9	-2	34	-11	0.7	7
COc1ccc(CCn2c(-c3cc([N+](=O)[O-])cc([N+](=O)[O-])c3)nc3nc4ccccc4nc32)cc1OC	/	-1	/	/	/	/
CCOc1nc(Nc2ccc(-c3nc4ccccc4o3)cc2)nc(N2CCOCC2)n1	/	/	/	-12	/	/
CCCC(=O)Nc1ccccc1NC(=O)CN(C)S(=O)(=O)c1ccc(C)cc1	0.9	-1	49	-7	0.5	10
COc1ccc(CC(=O)Nc2ccc(S(=O)(=O)NC(C)C)cc2)cc1	0.4	-3	60*	3	0.4	62*
